Measurements from publication PMC12701074.

The substances below were run against Histone H2B type 1-L (UniProt Q99880) (assay: cross-link between two proteins; cross-linking mass spectrometry).

Listed as a hit, yes:
Large ribosomal subunit protein uL18, P46777
Large ribosomal subunit protein eL6, Q02878
Small ribosomal subunit protein eS8, P62241
